# In PubChem BioAssay AID1540 (National Center for Advancing Translational Sciences (NCATS), 2009):
# Inconclusive results are not listed. Calls of active or inactive are those of the source. The call rests on the fitted dose curve; in most records, active means well fitted activation curve with a large enough effect; inconclusive means small, poorly fitted or top-dose-only effect, or effect the other way; inactive means flat fitted curve, though single readings scatter.
# Molecular target: Pyruvate kinase PKM (Homo sapiens) (UniProt P14618)
# Sequence (P14618 whole entry, looked up, canonical isoform): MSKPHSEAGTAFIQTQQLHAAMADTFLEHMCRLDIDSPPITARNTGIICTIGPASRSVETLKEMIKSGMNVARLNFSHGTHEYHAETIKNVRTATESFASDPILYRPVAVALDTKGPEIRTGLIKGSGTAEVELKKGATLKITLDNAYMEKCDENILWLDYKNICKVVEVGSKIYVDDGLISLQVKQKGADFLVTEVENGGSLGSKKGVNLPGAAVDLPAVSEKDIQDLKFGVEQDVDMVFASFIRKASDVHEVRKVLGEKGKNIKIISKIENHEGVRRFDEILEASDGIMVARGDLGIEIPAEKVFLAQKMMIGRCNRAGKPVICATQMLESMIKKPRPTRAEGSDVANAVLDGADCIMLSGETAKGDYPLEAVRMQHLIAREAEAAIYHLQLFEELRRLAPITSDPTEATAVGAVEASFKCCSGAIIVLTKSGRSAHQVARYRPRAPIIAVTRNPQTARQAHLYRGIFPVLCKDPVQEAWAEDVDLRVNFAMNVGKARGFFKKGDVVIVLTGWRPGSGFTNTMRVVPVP
# Experiment: Secondary assay for Activators of Human Pyruvate Kinase M2 isoform
# Conditions: purified hPK-M2, LDH-coupled NADH fluorescence kinetic; series mostly up to 57.5 µM
# Procedure, shortened: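 Purified hPK-M2 (10 nM) coupled to LDH (1 uM) and 0.2 mM NADH, with 0.1 mM PEP and 4.0 mM ADP in Tris-Cl pH 8.0 and 15 mM MgCl2. Initial rates from kinetic NADH fluorescence depletion over 3–6 min, normalized to fructose-bis-phosphate activation.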
smiles,measurement,value
O=S(=O)(c1ccc(F)cc1)N1CCN(S(=O)(=O)c2ccc3c(c2)OCCO3)CC1,Potency,199 nM (active)
